In PubChem BioAssay AID1645855 (Buhrlage Lab, Dana-Farber Cancer Institute and Novartis …, 2021) one finds inhibition data, which are given here for 89 molecules.

The whole screen tested about 47,000 compounds, of which about 3,100 (6.6%) were called active. The sample holds actives, similar compounds and a random draw of the others, so the mix is not that of the screen. Rule as the data show it: active = inhibition above about 30%; inactive = the rest.

Ubiquitin carboxyl-terminal hydrolase 17-like protein 5 (Homo sapiens), sequence (A8MUK1 whole entry, looked up): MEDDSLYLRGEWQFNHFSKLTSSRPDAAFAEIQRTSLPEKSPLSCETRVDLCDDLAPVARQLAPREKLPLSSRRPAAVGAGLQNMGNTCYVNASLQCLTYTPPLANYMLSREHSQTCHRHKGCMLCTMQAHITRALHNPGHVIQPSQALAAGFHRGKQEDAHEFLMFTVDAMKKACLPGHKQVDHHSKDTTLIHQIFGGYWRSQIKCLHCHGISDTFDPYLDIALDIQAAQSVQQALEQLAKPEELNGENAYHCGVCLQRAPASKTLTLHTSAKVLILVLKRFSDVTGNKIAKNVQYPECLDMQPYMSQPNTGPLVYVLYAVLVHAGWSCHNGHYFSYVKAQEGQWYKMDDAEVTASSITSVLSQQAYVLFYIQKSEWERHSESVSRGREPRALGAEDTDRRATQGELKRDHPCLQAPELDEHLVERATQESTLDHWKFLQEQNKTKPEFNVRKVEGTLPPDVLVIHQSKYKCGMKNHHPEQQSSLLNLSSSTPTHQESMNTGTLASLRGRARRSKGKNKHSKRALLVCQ

This assay addresses Ubiquitin carboxyl-terminal hydrolase 17-like protein 5 (Homo sapiens) (UniProt A8MUK1). Nature of the assay: inhibitors of human USP17 deubiquitinase (AID 1645855). The conditions noted are these: purified USP17, Ub-rhodamine cleavage fluorescence, 3 h; at 50 µM; hits give high values.
Usually inhibition stands for the relative decrease from the control value, in per cent. For the molecule `Cc1noc(C)c1CC(=O)Nc1cccc(-c2nc3ccccc3[nH]2)c1`, the inhibition was 0.008% (inactive).

Turning to `O=C(COc1ccc2ccccc2c1)NCc1nnnn1-c1ccc(Cl)cc1`, the inhibition was 49.4% (active).

Regarding `COc1ccccc1CNC(=O)c1ccc2c(c1)CCN2C(=O)C1CC1`, the inhibition is -10.3% (inactive).

In the case of `COC(=O)c1cccc(Nc2c(-c3ccccc3)nc3cnc(Br)cn23)c1`, the inhibition is -68.2% (inactive).

Consider `O=c1c2ccccc2c(-c2nc(-c3ccncc3)no2)cn1-c1ccc(F)cc1`, for which the inhibition is 37.7% (active).

Turning to `Cc1ccc(S(=O)(=O)N2Cc3ccccc3CN3C(=O)NC(=O)C3C2)cc1` (centres undefined), the inhibition is 4.38% (inactive).

For the molecule `CCCCN(c1ccccc1)S(=O)(=O)c1cccc(C(=O)OCC(=O)NCc2ccc3c(c2)OCO3)c1`, the inhibition is 38% (active).

In the case of `CC(=O)Nc1ccc(S(=O)(=O)NCc2ccc(C(=O)NCc3ccc(C)cc3)cc2)cc1`, the inhibition is 52.9% (active).

For the molecule `O=C(Cc1ccc(Cl)cc1)NCC(=O)Nc1nc2ccccc2[nH]1`, the inhibition is 53.7% (active).

As to `O=C(O)c1c2c(nc3ccccc13)/C(=C/c1ccc(F)cc1)CCC2`, the inhibition was 4.5% (inactive).

For the molecule `COCCN1C[C@H]2COc3cc(OC)ccc3[C@H]2N(C(=O)c2ccc(F)cc2)CCC1=O`, the inhibition is 0.764% (inactive).

Take `O=C(c1cccnc1)N1CCC(c2cccc(Cc3ccccc3Cl)n2)CC1`: the inhibition is -11.1% (inactive).

For the molecule `CN1CCN(c2ncc3c(=O)n(Cc4ccccn4)ccc3n2)CC1`, the inhibition is 11.4% (inactive).

`O=C(CN(C(=O)c1ccccc1)C1CCCCC1)Nc1nc(-c2ccccc2)cs1`: the inhibition is 11.1% (inactive).

As to `CN1[C@@H](CCC(=O)N2CCN(c3ccccc3)CC2)CNC(=O)[C@H]2NCC[C@H]21`, the inhibition was 7.19% (inactive).

For the molecule `c1cncc(-c2nnc3n2C2(CCCCC2)Cc2ccccc2-3)c1`, the inhibition was -1.82% (inactive).

Take `COc1ccc(CC(=O)Nc2ccc3c(c2)CN(C(=O)c2ccco2)CC3)cc1`: the inhibition was 46.1% (active).

As for `Cc1cc2nc(N3CCOCC3)n(CC(=O)Nc3ccccc3F)c(=O)c2n1C`, the inhibition is 36% (active).

`O=C(Nc1ccccc1F)C1CCCN(c2nnc3ccccn23)C1` (centres undefined): the inhibition is 4.67% (inactive).

Consider `CCc1nc(SCC(=O)Nc2cc(Cl)ccc2Cl)c2oc3ccccc3c2n1`, for which the inhibition was 20.6% (inactive).

For the molecule `O=C1CNC(=O)N1CC(O)Cn1c2ccc(Br)cc2c2cc(Br)ccc21` (centres undefined), the inhibition was 40.1% (active).

Turning to `O=C1NCCCCC1NS(=O)(=O)c1ccc2c(c1)CCO2` (centres undefined), the inhibition was 2.39% (inactive).

In the case of `COC(=O)c1cc2c(ccn2C)n1CC(=O)N1CCN(Cc2ccc3c(c2)OCO3)CC1`, the inhibition was -63.5% (inactive).

Take `Cc1noc(-c2cccn(Cc3cc(F)ccc3F)c2=O)n1`: the inhibition is 5.57% (inactive).

For `COc1ccc(NC(=O)c2cc(CN3CCOCC3)on2)cc1`, the inhibition is -3.06% (inactive).

Take `CSc1ccccc1NC(=O)c1ccc(N2CCCC2)nn1`: the inhibition was 56.7% (active).

As for `CN1CC(c2ncn[nH]2)c2cc(C(=O)NCc3cccc(F)c3)ccc21` (centres undefined), the inhibition was 8.47% (inactive).

As to `CC(NC(=O)CN1C(=O)C2CCCN2C(=O)c2ccc(F)cc21)c1ccccc1` (centres undefined), the inhibition was -12.4% (inactive).

Consider `COCCn1c(=O)[nH]c2cc(C(=O)NCCNc3ccc([N+](=O)[O-])cc3C#N)ccc2c1=O`, for which the inhibition is 53.7% (active).

On to `O=C(CCCn1c(=O)c2ccccc2n(Cc2ccccc2F)c1=O)NC1CCCC1`, for which the inhibition is 21.6% (inactive).

`O=c1c2cnc(N3CCOCC3)nc2ccn1CCc1ccccc1`: the inhibition was 71.6% (active).

As for `O=C(c1ccc(OC2CCN(C(=O)C3CCC3)CC2)nc1)N1CCOCC1`, the inhibition is -14.4% (inactive).

Turning to `CCC(=O)Nc1nc2cc(NC(=O)c3ccc(OC)cc3)ccc2s1`, the inhibition is 30.9% (active).

Regarding `CSc1cccc(NC(=O)COc2ccc(C(=O)c3ccccc3)cc2)c1`, the inhibition was 12.9% (inactive).

In the case of `C[C@]12C(=O)N(c3cccc(C(=O)NCCN4CCOCC4)c3)C(=O)N1CCc1c2[nH]c2ccccc12`, the inhibition is -24.6% (inactive).

As for `COc1ccc(C(=O)N2CC(=O)N(Cc3ccccc3)CC(O)C2)cc1` (centres undefined), the inhibition was -3.64% (inactive).

For `Cc1cc(C)n(Cc2c(C(=O)NCc3ccc(F)cc3)noc2C)n1`, the inhibition was -5.62% (inactive).

`O=C(Cn1cc(S(=O)(=O)Cc2ccccc2F)c2ccccc21)N1CCCCCC1`: the inhibition was -0.288% (inactive).

For the molecule `O=C(COc1ccc2oc3c(c2c1)CCCC3)Nc1ccccn1`, the inhibition was 70.8% (active).

In the case of `Cc1ccc(CNC(=O)CCNc2cc(C)nc3nc(-c4cccnc4)nn23)cc1`, the inhibition was 6.35% (inactive).

Turning to `CC(=O)O[C@H]1CC[C@@]2(C)C(CC[C@]3(C)C2CCC2[C@@]4(C)CC[C@H](C(C)(C)O)C4C[C@H](O)[C@]23C)C1(C)C` (some centres undefined), the inhibition was 0.105% (inactive).

For the molecule `O=c1c2[nH]c3ccc(F)cc3c2ncn1CCN1CCCC1`, the inhibition was 6.33% (inactive).

For `COc1ccc(NS(=O)(=O)c2cc(NC(=O)COc3ccccc3F)ccc2OC)cc1`, the inhibition is 6.42% (inactive).

On to `O=C(Cn1c(=O)n(Cc2ccc3c(c2)OCO3)c(=O)c2cccnc21)Nc1ccc(F)cc1`, for which the inhibition is 14.6% (inactive).

For the molecule `Cc1cc(C)c(Cn2cccc2C2=NC(Cc3ccccc3)CO2)c(C)c1` (centres undefined), the inhibition is 7.3% (inactive).

Regarding `CCN1CCN(c2nc(F)c3c(c2F)S(=O)(=O)CCN3CC2CCCO2)CC1` (centres undefined), the inhibition was 16.6% (inactive).

On to `CNC(=O)[C@@]12CCC3(CCN(C(=O)c4cc(C)on4)CC3)[C@@H]1CN(C)C2`, for which the inhibition was 3.02% (inactive).

For the molecule `CCn1c(SCc2cccc(C)c2)nnc1-c1cnccn1`, the inhibition was 10.7% (inactive).

On to `Cc1ccccc1NS(=O)(=O)c1cc2c(cc1Cl)NC(=O)CO2`, for which the inhibition is 11.5% (inactive).

Consider `Cc1cc(OCC(=O)Oc2ccc(-n3cnnn3)cc2)cc(C)c1Cl`, for which the inhibition was -0.253% (inactive).

As to `CCN1CCN(c2nc3c(c(=O)[nH]c(=O)n3C)n2CC(O)c2ccccc2)CC1` (centres undefined), the inhibition is -4.6% (inactive).

As for `CCOc1ccc2nc(NC(=O)CN3CCC(C(N)=O)CC3)sc2c1`, the inhibition was -0.089% (inactive).

For the molecule `COc1ccc(-c2noc(-c3cccc(OCC(=O)NC(C)C)c3)n2)cc1`, the inhibition is -0.296% (inactive).

As for `CC1=C(c2ccc(Cl)cc2)S(=O)(=O)NC1=NCC(=O)NC1CCCC1`, the inhibition is 20.9% (inactive).

Turning to `Clc1cc2nc(N3CCN(c4ccccn4)CC3)c3nncn3c2cc1Cl`, the inhibition is 31.5% (active).

In the case of `COc1cc(O)sc1C=Nc1ccc(Oc2ccccc2)cc1`, the inhibition is 9.93% (inactive).

`CCn1nccc1C1CCCN1C(=O)Nc1ccc(Cl)cc1` (centres undefined): the inhibition was 1.51% (inactive).

For the molecule `O=C(COc1ccccc1)NCCc1nc2ccccc2[nH]1`, the inhibition was 18.3% (inactive).

With `COc1ccc(CNC(=O)CCc2c(C)nn(-c3cc(N(C)C)ncn3)c2C)cc1`, the inhibition is -0.38% (inactive).

Take `Cc1ccc(Cn2cc(-c3noc(-c4ccc[nH]4)n3)nn2)cc1`: the inhibition is 0.022% (inactive).

For `Cc1nn(-c2ccc(F)cc2F)c2c1C(C(=O)c1ccc3c(c1)OCO3)CC(=O)N2` (centres undefined), the inhibition was 9.19% (inactive).

`CC(C)n1ncc2[nH]c(C3CCCN(C(=O)Nc4ccc(F)cc4)C3)nc21` (centres undefined): the inhibition is -4.82% (inactive).

As to `COc1cccc(NC(=O)COC(=O)c2ccc(OC)c(S(=O)(=O)Nc3cc(Cl)c(OC)cc3OC)c2)c1`, the inhibition is 3.55% (inactive).

As for `COc1ccc2ncc(S(=O)(=O)c3ccccc3)c(N3CCOCC3)c2c1`, the inhibition is -6.05% (inactive).

For the molecule `O=C(Nc1ccc(Cl)c(S(=O)(=O)N2CCOCC2)c1)c1cc(-c2ccccc2Cl)nc2ccccc12`, the inhibition is -12.8% (inactive).

As to `OCc1cc2c([nH]c3ccccc32)c([C@@H](O)CO)n1`, the inhibition is -4.94% (inactive).

In the case of `COc1cccc(-c2ocnc2C(=O)NCc2ccc(OC)c(OC)c2)c1`, the inhibition is -10.8% (inactive).

For the molecule `COc1ccccc1NC(=O)N1CCN(Cc2nc3ccccc3o2)CC1`, the inhibition is -4.24% (inactive).

`CCS(=O)(=O)Nc1cc(S(=O)(=O)Nc2cc(Cl)ccc2Cl)ccc1N1CCOCC1`: the inhibition was -13% (inactive).

As for `CNc1nc2c(c(=O)n1-c1ccccc1)CN(C(=O)c1ccc3ccccc3c1)CC2`, the inhibition was 1.41% (inactive).

In the case of `Cc1ccc2[nH]cc(C(C(=O)O)N3CCN(c4ccc(C(F)(F)F)cn4)CC3)c2c1` (centres undefined), the inhibition is -4.78% (inactive).

`C[C@H](NC(=O)c1ccc2c(c1)OCO2)c1nc2cc(-c3ccc(F)cc3)ncn2n1`: the inhibition was 35% (active).

Regarding `CN(CCc1ccccc1)c1nccc(N2CCN(C(=O)c3csc(-c4cccnc4)n3)CC2)n1`, the inhibition was 19.2% (inactive).

`O=C(C1CCc2nc(N3CCOCC3)ncc2C1)N1CCCCCC1` (centres undefined): the inhibition is -6.44% (inactive).

Take `Cc1ccccc1CNC(=O)Cn1c(=O)ccn(Cc2ccc(F)cc2)c1=O`: the inhibition was 42.9% (active).

Turning to `Cc1ccccc1-c1nc(-c2cccc(OCC(=O)N3CCOCC3)c2)no1`, the inhibition was 48.9% (active).

`Cn1c(=O)c2ncn(CC(=O)Nc3ccc(-c4nc5ccccc5o4)cc3)c2n(C)c1=O`: the inhibition was 8.05% (inactive).

Turning to `CCOc1ncccc1C(=O)NNC(=O)c1cn(-c2ccccc2)nc1-c1ccccc1`, the inhibition is 2.51% (inactive).

As for `CC1CCN(c2nc(F)c3c(c2F)S(=O)(=O)CCN3Cc2cccnc2)CC1`, the inhibition was 50.9% (active).

With `CC1CCN(S(=O)(=O)c2cccn(CC(=O)Nc3ccc(F)cc3)c2=O)CC1`, the inhibition was -5.61% (inactive).

Regarding `Cc1ccc(N(C)C(=O)CCn2cnc3ccccc3c2=O)cc1`, the inhibition is -3.3% (inactive).

In the case of `COc1ccc2nc3c(cc2c1)CN(Cc1ccccc1)C(=O)O3`, the inhibition was 18.5% (inactive).

Consider `CCN(CC)S(=O)(=O)c1cc(C(=O)Nc2ccc(-c3cn4ccsc4n3)cc2)ccc1Cl`, for which the inhibition is 16.3% (inactive).

In the case of `CC1(C(=O)NC2CCCC2)Cn2c(cc3ccccc32)C(=O)N1c1ccc(F)cc1` (centres undefined), the inhibition is 62.5% (active).

Turning to `O=C(CN1CCC(c2nc(-c3ccccc3)no2)CC1)Nc1ccccc1`, the inhibition is -26.4% (inactive).

Turning to `O=S(=O)(Cc1ccccc1)N1CC2(CCN(CC3CCCC3)CC2)C1`, the inhibition was 0.208% (inactive).

Consider `COc1ccccc1Cc1cnc(C2CCCN(C(=O)c3ccnc(C)n3)C2)o1` (centres undefined), for which the inhibition is -2.9% (inactive).

With `Cc1noc(C)c1COc1cccc(C(=O)NC(C)c2cc3ccccc3o2)c1` (centres undefined), the inhibition was 1.56% (inactive).

In the case of `Cc1cc(C(=O)Nc2cccc(F)c2)cc2c1N(C)S(=O)(=O)c1ccccc1-2`, the inhibition is 5.77% (inactive).
